Screen size: about 2,500 compounds; about 1,100 (44%) were called active.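 How the source made its calls: active means inhibition above 50% at 4 µM in the single-point screen; inactive means inhibition of 50% or less.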 The set was probably picked from earlier hits. This is one part of the list.
Test: TNF-a-driven NF-kB reporter inhibitors, primary screen, selectivity assay for NOD1/NOD2 signaling inhibitor project, cell-based, HEK293T NF-kB-Luc, luminescence (AID 1852)
Settings: TNF-a induced, 14 h, at 4 µM, active compounds read high

| Compound | inhibition |
| --- | --- |
| COc1ccc(-c2cn[nH]c2-c2ccc(O)cc2O)cc1 | 51% (active) |
| CC(C)CC(=O)/C=C/n1c(=S)oc2ccccc21 | 76.6% (active) |
| COc1ccc(CNc2ncnc3ccccc23)cc1 | 65.6% (active) |
| O=C(c1ccc(S(=O)(=O)c2cccc(Cl)c2)c([N+](=O)[O-])c1)N1CCN(c2ccccn2)CC1 | 35.5% (inactive) |
| Cc1ccc2c(c1)CCCN2S(=O)(=O)c1cccc(C(=O)Nc2ccccc2C(=O)O)c1 | 5.4% (inactive) |
| CN(/N=C/c1cc(Cl)cc(Cl)c1O)C(=S)NC(C)(C)C | 82.6% (active) |
| O=S(=O)(c1ccc(N=C2NN=C(c3cc(F)ccc3F)CS2)cc1)N1CCOCC1 | 77.4% (active) |
| Cc1ccc(S(=O)(=O)c2cc3ccccc3oc2=O)cc1 | 29.7% (inactive) |
| O=c1cc(C(F)(F)F)[nH]c2ccc(C(F)(F)F)cc12 | 73.1% (active) |
| Cc1c(Cl)cccc1NC(=S)N=Nc1c(O)n(CN2CCOCC2)c2ccccc12 | 70.8% (active) |
| Cc1ccc(S(=O)(=O)c2ccc([N+](=O)[O-])cn2)cc1 | 38.5% (inactive) |
| COCCn1c(C)cc(C(=O)COC(=O)c2cccc(O)c2)c1C | 81.1% (active) |
| CS(=O)(=O)N1CCC(C(=O)Nc2cccc(Cl)c2)CC1 | 4.2% (inactive) |
| Cc1ccc(Cn2ccsc2=NC(=O)CCl)cc1 | 46.5% (inactive) |
| O=C(COc1ccc(Br)cc1)Nc1ccc(Cc2ccncc2)cc1 | 64.1% (active) |
| CSc1nc2ccc(NS(=O)(=O)c3ccc4c(c3)OCCO4)cc2s1 | 100% (active) |
| O=C(Nc1cccc(-c2ccc(N3CCCCC3)nn2)c1)C(F)(F)F | -90.7% (inactive) |
| Cc1cc(C(=O)CSc2nnc(-c3cccs3)o2)c(C)n1-c1ccccc1 | 53.4% (active) |
| O=C(/C=C/c1ccco1)NCC1COc2ccccc2O1 (configuration not stated) | -14.9% (inactive) |

| Compound | inhibition |
| --- | --- |
| COc1ccccc1-c1cc(C(F)(F)F)nc(S(C)(=O)=O)n1 | 68.8% (active) |
| CCc1nn2cc(C(=O)c3cc(Cl)ccc3O)cnc2c1-c1ccc(F)cc1 | -6% (inactive) |
| Cc1ccc(N=Nc2ccc(O)c3ncccc23)cc1C | 105% (active) |
| COc1ccc(C(=O)Nc2nnc(S(=O)(=O)N(C)Cc3ccc(F)cc3)s2)cc1OC | -1% (inactive) |
| Cc1[nH]n(-c2ccccc2)c(=O)c1/C=N/NC(=O)c1cccc(F)c1 | -0.8% (inactive) |
| CC(C)(C)c1cc(NC(=O)CCl)n(-c2ccccc2)n1 | 52.2% (active) |
| Cc1cc(F)ccc1S(=O)(=O)Nc1ccccc1C(=O)Nc1ccccc1-c1nc2ccccc2[nH]1 | 1.4% (inactive) |
| CC(C)Cn1c(N2CCN(C(=O)/C=C/c3ccccc3)CC2)nc2ccccc21 | 0.5% (inactive) |
| O=c1c(Cl)c(Cl)cnn1Cc1nnc(-c2ccc(Cl)cc2)o1 | 51.5% (active) |
| O=C(N/N=C(\c1ccccc1)c1cccnc1)c1cccc(F)c1 | 102% (active) |
| Cc1onc(-c2ccccc2Cl)c1C(=O)Nc1nnc(-c2ccc(Br)cc2)s1 | -22.4% (inactive) |
| Cc1ccc(Cl)cc1N1CCN(C(=O)c2cc3c(=O)[nH]c4ccccc4c3n2C)CC1 | 89.7% (active) |
| CCN(Cc1ccccc1)S(=O)(=O)c1ccc(C(=O)Nc2nnc(C3CC3)o2)cc1 | 92.7% (active) |
| O=C(O)c1cccc(S(=O)(=O)Nc2ccccc2Cc2ccccc2)c1 | 14.3% (inactive) |
| Cc1c(C(=O)Nc2nc3ccccc3[nH]2)oc2ccc(Br)cc12 | 98.6% (active) |
| COc1ccc(Cl)cc1NC(=O)CSc1nnc(Cc2cccn2C)n1-c1ccc(F)cc1 | 35.1% (inactive) |
| O=C(Nc1nc2c(F)cc(F)cc2s1)c1ccc([N+](=O)[O-])o1 | -4% (inactive) |
| COc1cccc(CNc2ncnc3cc(Cl)ccc23)c1 | 49.2% (inactive) |
| CCOC(=O)C1=C(Cc2ccc(Cl)cc2)C(=O)c2ccccc2C1=O | 7.7% (inactive) |

| Compound | inhibition |
| --- | --- |
| O=C1/C(=C/c2ccc(O)c([N+](=O)[O-])c2)SC(=S)N1Cc1ccccc1 | 88.5% (active) |
| Cc1nn(-c2cccc(Cl)c2)c2nc(C(F)(F)F)[nH]c(=O)c12 | 58.8% (active) |
| O=C1N(Cc2cccc(Cl)c2)C[C@@H]2C[C@@H](c3cccn3-c3cccnc3)N3CCC[C@@]123 | 4.8% (inactive) |
| CCS(=O)(=O)C1=NN2C(=N)/C(=C\c3ccc(OCCOc4cccc(OC)c4)c(OC)c3)C(=O)N=C2S1 | -32.8% (inactive) |
| CCOC(=O)N1CCN(C(=O)c2ccc(Cn3c(=S)[nH]c4ccc(Br)cc4c3=O)cc2)CC1 | 43.2% (inactive) |
| Cn1nccc1C(=O)NC1CCCc2c1cnn2-c1ccccc1F (configuration not stated) | 51.8% (active) |
| O=S(=O)(Nc1nc2ccccc2[nH]1)c1ccc(Cl)cc1 | -4.8% (inactive) |
| O=[N+]([O-])c1ccc(O)c(/C=N/Nc2ccc(Cl)nn2)c1 | 70.3% (active) |
| COc1ccc(-c2csc3ncnc(NCCN4CCOCC4)c23)cc1 | 89.9% (active) |
| O=C(CCCc1nc(-c2ccc(Cl)cc2)no1)NC1CCCCC1 | 28.3% (inactive) |
| O=C(CN1C(=O)c2cccnc2Oc2ccc(Cl)cc21)NCCCc1ccccc1 | 12% (inactive) |
| COc1ccccc1Nc1nc(NCC2CCCO2)c2ccccc2n1 (configuration not stated) | 39.1% (inactive) |
| c1ccc(-c2csc(Nc3ccc4c(c3)OCCO4)n2)cc1 | -211% (inactive) |
| CCc1ccc(OCC(=O)Nc2ccc(-c3cc4ccccc4oc3=O)c(OC)c2)cc1 | 51.2% (active) |
| O=C(Nc1ccc(S(=O)(=O)N2CCCCC2)cc1)c1ccc(CN2CCOCC2)cc1 | 73.2% (active) |
| Cc1cccc(Nc2nc(N)nc(CCl)n2)c1 | 25.3% (inactive) |
| Cn1cc([N+](=O)[O-])c(C(=O)Nc2nc(-c3ccc(Cl)cc3)cs2)n1 | 43.8% (inactive) |
| Cn1cc(S(=O)(=O)N2CCc3ccccc32)cc1C(=O)NC(C)(C)C | 38.6% (inactive) |
| CC1=C(C(=O)OCc2ccc3c(c2)OCO3)C(c2ccc(O)c([N+](=O)[O-])c2)NC(=O)N1 (configuration not stated) | 58% (active) |

From PubChem BioAssay AID1852 (Sanford-Burnham Center for Chemical Genomics, 2009)
